Anthrax LF inh2 – blocks Bacillus anthracis lethal factor protease | P15917 | multiplex microsphere protease cleavage assay, LF | 360,000 tested, 0.12% active | inhibition, % at 10 µM
Target sequence (P15917 whole entry, looked up): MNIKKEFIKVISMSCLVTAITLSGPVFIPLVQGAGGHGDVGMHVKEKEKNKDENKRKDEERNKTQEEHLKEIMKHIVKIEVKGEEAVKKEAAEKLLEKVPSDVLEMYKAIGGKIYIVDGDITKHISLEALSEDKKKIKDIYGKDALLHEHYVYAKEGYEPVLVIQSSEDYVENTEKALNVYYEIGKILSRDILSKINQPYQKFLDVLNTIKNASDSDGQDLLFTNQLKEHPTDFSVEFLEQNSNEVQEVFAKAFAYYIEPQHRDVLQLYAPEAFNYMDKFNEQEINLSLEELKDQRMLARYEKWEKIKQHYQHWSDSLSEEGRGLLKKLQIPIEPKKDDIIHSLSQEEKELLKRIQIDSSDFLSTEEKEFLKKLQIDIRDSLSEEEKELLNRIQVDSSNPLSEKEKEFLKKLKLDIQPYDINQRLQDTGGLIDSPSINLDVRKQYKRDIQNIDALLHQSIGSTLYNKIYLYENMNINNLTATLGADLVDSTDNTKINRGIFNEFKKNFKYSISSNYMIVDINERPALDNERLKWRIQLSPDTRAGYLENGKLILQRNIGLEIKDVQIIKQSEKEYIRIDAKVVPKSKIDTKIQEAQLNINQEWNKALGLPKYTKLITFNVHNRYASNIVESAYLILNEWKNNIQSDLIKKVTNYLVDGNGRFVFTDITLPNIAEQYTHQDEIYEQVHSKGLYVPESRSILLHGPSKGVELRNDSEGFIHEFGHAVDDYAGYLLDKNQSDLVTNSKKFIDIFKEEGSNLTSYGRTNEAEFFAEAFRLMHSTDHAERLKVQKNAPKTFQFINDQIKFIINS
BoNT-F LC inh – blocks Botulinum neurotoxin F light chain protease. Multiplex microsphere protease cleavage assay, flow cytometry. inhibition, % at 10 µM. 360,000 tested, 0.22% active. AID 588497; in the data active = inhibition above about 35%, passing the limit was not always enough; inconclusive = no clear call, values can overlap the other calls
BoNT-A LC inh2 – inhibitors of Botulinum neurotoxin A light chain protease; AID 588499; multiplex microsphere protease substrate cleavage, flow cytometry; 360,000 tested, 0.17% active; inhibition, % at 10 µM
Bead autofluor – flagged as autofluorescent in microsphere protease counterscreen. 360,000 tested, 3.1% active. fluorescence intensity (no concentration beside the values). compound autofluorescence counterscreen, microsphere flow cytometry; stronger effect = higher value; in the data active = fluorescence intensity above about 16000; inconclusive = no clear call, values can overlap the other calls
Of the large screens only hits and unclear results are named; the others gave an inactive call. Sampled rows, rich in hits. Any-hit rate of the full collection: about 3.5%. Cut-off read from the data, not from the text of the source, unless noted: active = inhibition above about 30%; inconclusive = no clear call, values can overlap the other calls; inactive = below that.

O=C1CN(C(=O)COC(=O)COc2ccccc2)c2ccccc2N1	Bead autofluor inconclusive
Cc1ccccc1OC1C(=O)N(Cc2ccc3c(c2)OCO3)C1c1sccc1C (stereo unspecified)	BoNT-A LC inh2 inconclusive, Bead autofluor 22460
COc1ccc(C2C(C#N)=C(N)Oc3cc(O)ccc32)cc1 (stereo unspecified)	BoNT-F LC inh inconclusive
CC1(C)CC(=O)C(CC(=O)c2ccccc2)=C(NN=C(N)N)C1	none
COc1ccc2ccccc2c1C=NN1CCCCC1	none
Cc1c(C(=O)NCc2ccccc2C(F)(F)F)sc(=O)n1Cc1ccccc1C#N	none
COc1cc2[nH]c(=S)n(NC(=O)CC(C)C)c(=O)c2cc1OC	BoNT-A LC inh2 inconclusive, Bead autofluor 24467
CCOC(=O)C1CCN(C(c2cc3ccc(C)cc3[nH]c2=O)c2nnnn2C2CCCCC2)CC1 (stereo unspecified)	Bead autofluor 28733
CCc1nnc(NC(=O)CSc2nnc3ncccn23)s1	BoNT-A LC inh2 inconclusive, Bead autofluor 20884
CC(C)(C)c1ccc(C(=O)N2CCC2(C)C(=O)NCC(F)(F)F)cc1 (stereo unspecified)	none
CC(C)C[C@@H](CN)NC(=O)c1nc[nH]c1C(=O)N[C@@H](C)C(=O)CNC[C@H](C)NC(=O)c1nc[nH]c1C(=O)N[C@@H](C)C(=O)O	none
Cc1ccc(NC(=S)N2CCC(N(C)CC3CCCO3)CC2)c(C)c1 (stereo unspecified)	Bead autofluor 19642
Cc1ccc(C(=O)OCC(=O)Nc2ncc(C(F)(F)F)cc2Cl)cc1NC(=O)c1ccco1	Bead autofluor 20917
Cc1ccc(C)c(-n2c(-c3ccc4c(c3)OCO4)n[nH]c2=S)c1	BoNT-A LC inh2 inconclusive, Bead autofluor 23573
CCCSc1nnc2n(N)c(=O)c3ccccc3n12	Bead autofluor 22548
N#Cc1c(NC(=O)CSc2ncn[nH]2)sc2c1CCCC2	none
Cn1c(SCC(=O)NCc2ccc3c(c2)OCO3)nnc1-c1c[nH]c2ccccc12	BoNT-A LC inh2 inconclusive, Bead autofluor 16863
O=C(NC1(C(F)(F)F)Oc2ccc(Cl)cc2O1)N1CCC2(CC1)OCCO2 (stereo unspecified)	none
COc1ccccc1-c1nc(C#N)c(N2CCc3ccccc3C2)o1	none
COc1cccc(-c2noc(C3CCCN(C(=O)Cc4ccccc4)C3)n2)c1 (stereo unspecified)	Bead autofluor 20892
O=C(O)Cn1cc(C(=O)c2ccccc2)c2ccccc21	Bead autofluor 18398
COC(=O)[C@H](CCSC)NC(=O)Cn1cnc(C(=O)Nc2ccc(C)c(C)c2)n1	none
COC(=O)c1sccc1NC(=O)c1ccccc1Br	none
CC(=O)N1CCC(C(=O)N2CCN(S(=O)(=O)c3cccs3)CC2)CC1	none
CC(C)(C)OC(=O)N1CCC(C(=O)N2CCC[C@H]2C(=O)O)CC1	Bead autofluor 20337
Cc1ccc(NC(=O)CN2CCN(C(=O)c3ccco3)CC2)cc1	none
FC(F)(F)/C(=N\P(=S)(N1CCOCC1)N1CCOCC1)N1CCOCC1	BoNT-A LC inh2 inconclusive, Bead autofluor 17852
CCC(=O)OCOc1ccc(/C=C2/CCC(CN(C)C)C2=O)cc1 (stereo unspecified)	none
CCOc1ccc(Cc2nnc(SCC(N)=O)n2C)cc1	Bead autofluor 21499
Cc1cccc(-c2nnc(NC(=O)c3ccc(Cl)cc3)o2)c1	Bead autofluor 16877
COc1cccc(-c2nc(CS(=O)CC(=O)NCCc3ccccc3)c(C)o2)c1 (stereo unspecified)	none
O=C1NC[C@@H](CCCCN2C[C@H](Cc3ccccc3)N(CCc3ccccc3)C(=O)C2=O)N(CCc2ccccc2)C1=O	none
Oc1ccc(Cl)cc1C1=NCCNC(C(F)(F)C(F)F)=C1	Bead autofluor 22480
Cc1cc2nnc(SCC(=O)N3C(C)CCCC3C)n2c(N)n1 (stereo unspecified)	BoNT-A LC inh2 inconclusive, Bead autofluor 22651
O=C1CS/C(=N\C(=O)N2c3ccccc3Sc3ccccc32)N1	Bead autofluor 24179
O=C(CN(c1ccccc1)S(=O)(=O)c1ccc(F)cc1)NC1CCCCCC1	none
CN1CCN(S(=O)(=O)c2ccc(NC(=O)Cc3cccs3)cc2)CC1	Bead autofluor 19616
COC(=O)c1ccccc1S(=O)(=O)N(Cc1ccco1)Cc1cc2cc(OC)ccc2[nH]c1=O	Bead autofluor 22912
COc1ccc(OCc2n[nH]c(=S)o2)cc1	none
FC(F)(F)c1cc(C(F)(F)F)c2ccc(N3CCN(c4ncccn4)CC3)nc2n1	Bead autofluor 23511
Cc1cc(S(=O)(=O)Nc2ccc(C(=O)NC3CC3)cc2)ccc1F	none
CN(C)CC(C)(C)CNC(=O)c1cc(=O)c2ccccc2o1	Bead autofluor 21817
Cc1ccc(-n2c(C)cc(C(=O)COC(=O)c3c(C)noc3C)c2C)cc1	Bead autofluor 23721
COc1ccc(/C=C/C(=O)OCC(=O)NCc2ccccc2Cl)cc1OC	none
O=C(O)C1(O)C[C@@H](O)C(O)[C@H](O)C1 (stereo partly specified)	none
Cc1cc([N+](=O)[O-])c2[nH]c(C(=O)N/N=C/c3ccccc3C(=O)O)c(-c3ccccc3)c2c1	Bead autofluor 19535
Oc1ccccc1-c1nc2ccccc2nc1-c1ccccc1	none
N#Cc1ccccc1NC(=O)CNc1ccccc1N1CCCCC1	BoNT-A LC inh2 inconclusive, Bead autofluor 22615
CCCCn1nnnc1C(c1cc2ccccc2o1)N(Cc1ccccc1)Cc1ccccc1 (stereo unspecified)	none
C=CCn1c(CNC(=O)c2cccs2)nnc1SCC(=O)Nc1ccc(C(=O)O)cc1	BoNT-A LC inh2 inconclusive, Bead autofluor 19549
CCOC(=O)C1(C)CCN1C(=O)c1ccccc1Br (stereo unspecified)	none
COc1cccc(C(=O)Nc2ncc3c(n2)CC(C)CC3=O)c1 (stereo unspecified)	Bead autofluor 24790
CC1(C(=O)NCc2cccnc2)CCN1C(=O)c1cccc(F)c1 (stereo unspecified)	none
CCOc1ccc(N(CC(=O)NCc2ccccc2C)S(C)(=O)=O)cc1	none
CC(=O)c1cc(NC(=O)c2ccc(Cl)cc2)c(=O)oc1/C=C/N(C)C	BoNT-A LC inh2 inconclusive, Bead autofluor 25493
CC1(C(=O)Nc2ccc3c(c2)OCCO3)CCC(=O)N1C1CCN(Cc2ccccc2)CC1 (stereo unspecified)	none
Cc1ccc(O)c(C2=NCCNC(C(F)(F)C(F)F)=C2)c1	Bead autofluor 23315
C[C@H]1CN([C@@H](C)CO)C(=O)CCCn2nncc2CO[C@@H]1CN(C)S(=O)(=O)c1cccc(F)c1	none
Cn1c(NC(=O)c2ccccc2)c(-c2ccccn2)c(=O)c2ccccc21	Bead autofluor 20450
C[C@H](CO)N1C[C@H](C)[C@@H](CN(C)S(=O)(=O)c2ccc3c(c2)OCCCO3)OCc2cn(nn2)CCCC1=O	none
COC(=O)c1ccc(CSc2nnc(SCc3ccc(C(=O)OC)o3)s2)o1	none
CCCN1CCc2c(sc(NC(=S)NC(=O)c3ccccc3)c2C#N)C1	BoNT-A LC inh2 58.1
Cc1cc(C)c(NC(=O)CN2C(=O)NC3(CCCCC3)C2=O)c(C)c1	Bead autofluor 20379
O=C(Oc1ccc(-c2cn3c(n2)SCC3)cc1)c1ccccc1	Bead autofluor 20792
Cc1nc(CC(=O)NNS(=O)(=O)c2cccc(Cl)c2Cl)cs1	none
COc1cc(NC(=O)c2ccco2)c(OC)cc1NC(=O)CCC(=O)Nc1cc(C)cc(C)c1	Bead autofluor 20576
CCOC(=O)c1cc(C(C)=O)n2ccccc12	none
CC(=O)NC(C)(c1ccccc1)c1nc(-c2cccc(F)c2)cs1 (stereo unspecified)	none
CC1CN(C(=O)CN2C(=O)NC3(CCCCCC3)C2=O)CC(C)O1 (stereo unspecified)	Bead autofluor 24732
Cc1c(NC(=O)c2ccco2)c(=O)n(-c2ccccc2)n1C	BoNT-F LC inh inconclusive
O=C(Nc1ccccc1C(=O)O)c1ccccc1	none
CCC(C)(C)C1CCC2(CC1)NC(=O)N(CC(=O)N1CCN(c3ccccc3OC)CC1)C2=O (stereo unspecified)	none
CN(C)/C=N/C1=C(C#N)C(c2cccs2)c2ccc3ccccc3c2O1 (stereo unspecified)	none
